{"source": "PubChem BioAssay AID588590", "about": "(National Center for Advancing Translational Sciences (NCATS), 2011)", "note": "About 4,000 (1%) of roughly 390,000 compounds were called active. Roughly 7% stayed inconclusive and do not appear here. Only a selection was taken, and actives are over-represented in it overall. Values without a mark were called inactive. The call rests on the fitted dose curve; in most records, active means well fitted inhibition curve with a large enough effect; inconclusive means small, poorly fitted or top-dose-only effect, or another doubt; inactive means no such curve, though single readings can be large or run the other way. Potency means the concentration at half of the fitted maximal effect.", "data": [{"molecular_target": "DNA polymerase iota (Homo sapiens) (UniProt Q9UNA4)", "sequence (Q9UNA4 whole entry, looked up)": "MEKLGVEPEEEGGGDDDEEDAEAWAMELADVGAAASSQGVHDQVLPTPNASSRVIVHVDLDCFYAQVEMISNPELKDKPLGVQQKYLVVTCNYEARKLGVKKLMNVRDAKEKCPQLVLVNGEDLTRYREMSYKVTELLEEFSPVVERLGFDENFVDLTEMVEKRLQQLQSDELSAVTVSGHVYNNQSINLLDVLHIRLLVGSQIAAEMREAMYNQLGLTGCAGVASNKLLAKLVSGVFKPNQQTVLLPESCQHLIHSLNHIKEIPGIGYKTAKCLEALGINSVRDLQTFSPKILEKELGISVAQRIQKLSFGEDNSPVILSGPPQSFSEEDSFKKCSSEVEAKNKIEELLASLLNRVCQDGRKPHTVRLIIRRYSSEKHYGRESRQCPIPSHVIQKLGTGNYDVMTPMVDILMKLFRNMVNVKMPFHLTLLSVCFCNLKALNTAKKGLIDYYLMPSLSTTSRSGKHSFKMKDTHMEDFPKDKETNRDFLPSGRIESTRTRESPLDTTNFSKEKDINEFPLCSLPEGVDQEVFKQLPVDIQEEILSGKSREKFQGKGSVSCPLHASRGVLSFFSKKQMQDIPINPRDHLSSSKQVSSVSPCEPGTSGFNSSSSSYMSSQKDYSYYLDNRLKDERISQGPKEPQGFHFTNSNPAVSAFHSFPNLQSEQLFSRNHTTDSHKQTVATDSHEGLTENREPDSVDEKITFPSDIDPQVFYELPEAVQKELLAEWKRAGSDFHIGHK", "test": "qHTS for Inhibitors of Polymerase Iota", "conditions": "Pol iota fluorescent replication assay, 10 min; series mostly up to 115 µM; activity, negative = inhibition: at the top concentration", "method_in_brief": "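Fluorescent replication assay read twice, at 0 min and 10 min after adding 50 nM (final) substrate. Enzyme (10 nM) and compounds were first incubated 15 min at room temperature; enzyme-free buffer wells were negative controls.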", "units": {"activity, negative = inhibition": "%"}, "values": [{"smiles": "O=C(Cn1cnc2ccccc2c1=O)NNC(=O)c1ccccc1F", "activity, negative = inhibition": 85.9}, {"smiles": "COc1ccccc1CNC(=O)c1ccc(CS(=O)c2ccccc2Cl)o1", "note": "(centres undefined)", "activity, negative = inhibition": -3.31}, {"smiles": "COc1ccc(Cn2c(O)c(/C=C3/C=CC=N3)c(=O)[nH]c2=O)cc1", "activity, negative = inhibition": -9.71}, {"smiles": "C=CCc1c(C)nc2cc(-c3ccccc3)[nH]n2c1=O", "activity, negative = inhibition": 20.2}, {"smiles": "N#Cc1ccsc1NC(=O)CN1CCN(S(=O)(=O)c2cc(Cl)ccc2Cl)CC1", "activity, negative = inhibition": -9.21}, {"smiles": "COc1cccc(N2CC(NC(=O)/C=C\\c3ccccc3)CC2=O)c1", "note": "(centres undefined)", "activity, negative = inhibition": -15.9}, {"smiles": "COc1ccc(NC(=O)Nc2cccc(-c3noc(C)n3)c2)cc1", "activity, negative = inhibition": 3.68}, {"smiles": "O=C(NC(=S)Nc1ccc(Cl)c(C(=O)O)c1)c1cncc(Br)c1", "activity, negative = inhibition": -13.8}, {"smiles": "CCC(=O)N1CCc2cc(Br)cc(S(=O)(=O)CCC(=O)NCCc3ccc(OC)c(OC)c3)c21", "activity, negative = inhibition": 14.3}, {"smiles": "CCOc1ccc(CNCCSc2nnnn2C)cc1", "activity, negative = inhibition": -4.68}, {"smiles": "Cc1ccc(C)c(S(=O)(=O)c2nnn3c2nc(N2CCOCC2)c2sccc23)c1", "activity, negative = inhibition": 28.5}, {"smiles": "CCCc1nc2sc3c(c2c(=O)n1NC(=O)CCCl)CCCC3", "activity, negative = inhibition": -14.2}, {"smiles": "O=C(CN1C(=O)CCn2nc(-c3ccccc3)cc21)NCc1ccccc1", "activity, negative = inhibition": 15.2}, {"smiles": "Cc1cccc(NC(=O)c2nnn(CC(=O)Nc3ccc(C(C)C)cc3)c2N)c1C", "activity, negative = inhibition": 27.1}, {"smiles": "COc1ccccc1-c1noc(CSc2nnc(-c3ccccc3)n2-c2ccc(C)c(C)c2)n1", "activity, negative = inhibition": 13.3}, {"smiles": "COc1ccc(N2CCN(C(=O)CNC(=O)c3ccc(C(C)(C)C)cc3)CC2)cc1", "activity, negative = inhibition": 21.1}, {"smiles": "Cc1ccc(-c2nc3ccccn3c2Nc2ccc(F)cc2)o1", "activity, negative = inhibition": 21.9}, {"smiles": "O=C(COc1ccc(Cl)cc1)Nc1ccc(-c2nc3cc(Cl)ccc3o2)c(O)c1", "activity, negative = inhibition": 28.2}, {"smiles": "O=C(Cn1c(=O)nc(-c2ccccc2)c2cc(Cl)ccc21)NCc1ccc(Cl)cc1", "activity, negative = inhibition": 12.4}, {"smiles": "COc1cccc(NC(=O)N2CCN(C(=O)c3nsc4ccccc34)CC2)c1", "activity, negative = inhibition": 36.9}, {"smiles": "COc1cc(O)c2c(=O)c3c(O)c(O)ccc3oc2c1OC", "activity, negative = inhibition": -4.12}, {"smiles": "O=C1NN(c2ccccc2)C(=O)/C1=C/c1ccc(-c2cccc(C(=O)O)c2)o1", "Potency": "8.91 µM (active)"}, {"smiles": "COC(=O)c1ccccc1NC(=O)Cn1c(=O)cc(C)c2c(C)nn(-c3cccc(Cl)c3C)c21", "activity, negative = inhibition": 34.6}, {"smiles": "COc1ccc2c(c1)c(=O)c(S(=O)(=O)c1ccc(F)cc1)cn2CC(=O)Nc1ccc(C)cc1C", "activity, negative = inhibition": 25.1}, {"smiles": "COc1ccc(NS(=O)(=O)c2cc3c4c(c2)CC(=O)N4CCC3)cc1Cl", "activity, negative = inhibition": -8.67}, {"smiles": "CCOC(=O)c1c(C)[nH]c(C)c1S(=O)(=O)N(C)CC(=O)N1CCN(c2ccccc2)CC1", "activity, negative = inhibition": 15.1}, {"smiles": "Cc1cccc(NC(=O)CSc2nnc(CNC(=O)c3cccc(C)c3)n2-c2ccccc2)c1", "activity, negative = inhibition": -1.81}, {"smiles": "Cc1ccc(-n2ncc3c(=O)n(Cc4cccc(C(F)(F)F)c4)cnc32)cc1C", "activity, negative = inhibition": 2.4}, {"smiles": "Cc1ccc(OCC(=O)OCc2cc(=O)n3nc(C4CC4)sc3n2)cc1C", "activity, negative = inhibition": 29.3}, {"smiles": "Cc1ccc(-c2nc(=N)sn2Cc2ccccc2)cc1", "activity, negative = inhibition": 8.29}, {"smiles": "O=C(COC(=O)c1ccccc1O)NCc1ccco1", "Potency": "35.5 µM (active)"}, {"smiles": "COC(=O)c1ccc(COc2ccc(/C=C/C(=O)c3ccc(OC)c(CSCC(=O)O)c3)cc2OC)cc1", "Potency": "20 µM (active)"}, {"smiles": "Cc1cc(/C=N/Nc2ccc([N+](=O)[O-])cn2)c(C)n1-c1cccc(C(=O)O)c1", "Potency": "28.2 µM (active)"}, {"smiles": "Cn1cccc1/C=C1\\SC(=O)N(CC(=O)Nc2ccc(F)cc2)C1=O", "Potency": "79.4 µM (active)"}, {"smiles": "Cc1nc(C)c(C(=O)N(c2ccc(C)c(C)c2)C(C(=O)NCc2ccco2)c2ccccc2)s1", "note": "(centres undefined)", "Potency": "79.4 µM (active)"}, {"smiles": "CCCCCCCNc1ccc(/C=C/c2ccnc3ccccc23)cc1", "activity, negative = inhibition": 34.6}, {"smiles": "CCNC(=O)CC1C(=O)N(c2ccc(F)cc2)C(=O)N1Cc1ccc(C)cc1", "note": "(centres undefined)", "activity, negative = inhibition": 23.2}, {"smiles": "COc1ccc(NC(=O)COCc2cc(-c3ccco3)on2)cc1", "activity, negative = inhibition": -14.4}, {"smiles": "CN1CCN(C(=O)Cn2c(C(F)(F)F)nc3ccccc32)CC1", "activity, negative = inhibition": 68.1}, {"smiles": "Cc1ccc(Cl)cc1N1CCN(C(=O)c2cccn3c(=O)c4cc(Cl)ccc4nc23)CC1", "activity, negative = inhibition": 34.6}, {"smiles": "COc1ccc(C(CCN2CCOCC2)c2c(OC)cc(OC)c3c2OC(=O)CC3c2ccc(OC)cc2)cc1", "note": "(centres undefined)", "activity, negative = inhibition": -4.09}, {"smiles": "O=C(Nc1ccccc1C(F)(F)F)c1nc(S(=O)(=O)Cc2ccccc2F)ncc1Cl", "activity, negative = inhibition": -5.98}, {"smiles": "COc1cccc2c1C(=O)c1c(O)c3c(c(O)c1C2=O)CC(O)(C(C)=NNC(=O)c1ccc(Cl)c(Cl)c1)CC3OC1CC(N)C(O)C(C)O1", "note": "(centres undefined)", "Potency": "50.1 µM (active)"}, {"smiles": "O=C(NCc1ccccc1)c1cccc(NC(=O)N2CCSc3ncccc32)c1", "activity, negative = inhibition": 16.8}, {"smiles": "CCOC(=O)c1cccc(NC(=O)C(Cc2ccccc2)NS(=O)(=O)c2cccc3nsnc23)c1", "note": "(centres undefined)", "activity, negative = inhibition": 39.6}, {"smiles": "Cc1cccc(C(=O)Nc2ccc(S(=O)(=O)N3CCCCC3c3cccnc3)cc2)c1", "note": "(centres undefined)", "activity, negative = inhibition": 8.89}, {"smiles": "O=C(Nc1cccc(-c2nc3ccccc3o2)c1)c1cccc(Br)c1", "activity, negative = inhibition": 7.05}, {"smiles": "Cc1noc(C)c1S(=O)(=O)Nc1ccc(C(=O)N2CCN(c3ccc(F)cc3)CC2)cc1", "Potency": "79.4 µM (active)"}, {"smiles": "CN(C(=O)CSc1nnc(NC(=O)Nc2ccccc2)s1)c1ccccc1", "activity, negative = inhibition": 8.04}]}]}
